Source: article PMC7862700, “An all-to-all approach to the identification of sequence-specific readers for epigenetic DNA modifications on cytosine”

Experiments:
Assay in all cases: DAPPL (digital affinity profiling via proximity ligation, sequencing); 10 mM Tris-HCl pH 7.5, 50 mM NaCl, 1 mM DTT, 4% glycerol, room temperature, 30 min; GST-TFs on glutathione beads, 16-mer random dsDNA library, 0.1% formaldehyde crosslink after washing; high values mean tight binding
[1] = target: T1, FEV (Homo sapiens, UniProt Q99581 1-238); settings: protein: recombinant; tags: N-terminal GST; dsDNA, one strand shown
T1 sequence: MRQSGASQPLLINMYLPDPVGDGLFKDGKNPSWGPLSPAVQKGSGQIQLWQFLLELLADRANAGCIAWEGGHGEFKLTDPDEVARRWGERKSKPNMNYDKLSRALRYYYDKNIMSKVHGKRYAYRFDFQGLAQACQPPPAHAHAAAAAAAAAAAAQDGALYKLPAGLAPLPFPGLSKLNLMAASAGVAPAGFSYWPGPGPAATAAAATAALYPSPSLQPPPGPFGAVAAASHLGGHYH
Method in brief: (§1)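 Each value of binding signal is a hexamer's read frequency for a factor divided by the same hexamer's frequency in the tag-only sample. Barcoded, bead-captured GST fusions of human transcription factors made in yeast were pooled with that sample and incubated with 200 nmole of a random double-stranded 16-mer DNA library in Tris/NaCl/DTT/glycerol buffer at room temperature for 30 min. Washing, 0.1% formaldehyde crosslinking, proximity ligation, PCR and Illumina NextSeq500 sequencing followed.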

[2] = target: ETV5 (Homo sapiens, UniProt P41161 1-510); settings: protein: recombinant; tags: N-terminal GST; dsDNA, one strand shown
ETV5, sequence (P41161 whole entry): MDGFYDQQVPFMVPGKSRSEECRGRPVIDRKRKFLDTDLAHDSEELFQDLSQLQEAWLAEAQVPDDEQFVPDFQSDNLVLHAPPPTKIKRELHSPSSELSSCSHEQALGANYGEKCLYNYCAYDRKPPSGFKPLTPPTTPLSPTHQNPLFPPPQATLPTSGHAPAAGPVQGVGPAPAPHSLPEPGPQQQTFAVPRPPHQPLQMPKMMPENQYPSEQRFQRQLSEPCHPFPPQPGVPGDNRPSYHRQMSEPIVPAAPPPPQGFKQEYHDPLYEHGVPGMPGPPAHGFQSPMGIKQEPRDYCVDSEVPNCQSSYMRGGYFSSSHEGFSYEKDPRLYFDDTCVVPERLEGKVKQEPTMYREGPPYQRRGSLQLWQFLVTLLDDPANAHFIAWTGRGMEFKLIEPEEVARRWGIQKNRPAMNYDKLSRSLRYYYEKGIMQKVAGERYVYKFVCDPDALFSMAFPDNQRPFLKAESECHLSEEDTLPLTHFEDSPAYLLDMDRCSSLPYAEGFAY
Method in brief: as §1

[3] = target: HSF1 (Homo sapiens, UniProt Q00613 1-529); settings: protein: recombinant; tags: N-terminal GST; chain copies: 3; dsDNA, one strand shown
HSF1, sequence (Q00613 whole entry): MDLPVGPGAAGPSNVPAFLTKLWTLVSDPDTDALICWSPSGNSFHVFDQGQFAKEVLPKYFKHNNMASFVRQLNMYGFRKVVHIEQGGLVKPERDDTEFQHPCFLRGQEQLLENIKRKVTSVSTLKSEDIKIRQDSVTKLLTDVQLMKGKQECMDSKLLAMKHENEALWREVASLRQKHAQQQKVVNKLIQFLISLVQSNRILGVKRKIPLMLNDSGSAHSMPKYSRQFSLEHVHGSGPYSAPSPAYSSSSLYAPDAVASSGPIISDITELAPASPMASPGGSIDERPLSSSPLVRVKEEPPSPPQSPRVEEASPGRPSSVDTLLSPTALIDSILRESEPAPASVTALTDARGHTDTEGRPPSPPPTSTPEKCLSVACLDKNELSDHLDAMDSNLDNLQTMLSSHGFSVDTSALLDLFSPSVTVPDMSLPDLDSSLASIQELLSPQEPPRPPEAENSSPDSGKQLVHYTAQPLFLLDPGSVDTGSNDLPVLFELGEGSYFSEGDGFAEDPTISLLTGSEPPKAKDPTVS
Method in brief: as §1

[4] = target: T2, SPIC (Homo sapiens, UniProt Q8N5J4 1-248); settings: protein: recombinant; tags: N-terminal GST; dsDNA, one strand shown
T2 sequence: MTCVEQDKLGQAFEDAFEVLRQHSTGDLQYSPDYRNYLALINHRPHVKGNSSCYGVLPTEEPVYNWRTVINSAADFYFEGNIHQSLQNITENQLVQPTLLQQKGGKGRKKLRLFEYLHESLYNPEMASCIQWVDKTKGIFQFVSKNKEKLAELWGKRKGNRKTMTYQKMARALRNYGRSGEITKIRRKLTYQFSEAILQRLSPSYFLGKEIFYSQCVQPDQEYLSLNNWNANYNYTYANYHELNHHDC
Method in brief: as §1

[5] = target: ELF4 (Homo sapiens, UniProt Q99607 1-663); settings: protein: recombinant; tags: N-terminal GST; dsDNA, one strand shown
ELF4, sequence (Q99607 whole entry): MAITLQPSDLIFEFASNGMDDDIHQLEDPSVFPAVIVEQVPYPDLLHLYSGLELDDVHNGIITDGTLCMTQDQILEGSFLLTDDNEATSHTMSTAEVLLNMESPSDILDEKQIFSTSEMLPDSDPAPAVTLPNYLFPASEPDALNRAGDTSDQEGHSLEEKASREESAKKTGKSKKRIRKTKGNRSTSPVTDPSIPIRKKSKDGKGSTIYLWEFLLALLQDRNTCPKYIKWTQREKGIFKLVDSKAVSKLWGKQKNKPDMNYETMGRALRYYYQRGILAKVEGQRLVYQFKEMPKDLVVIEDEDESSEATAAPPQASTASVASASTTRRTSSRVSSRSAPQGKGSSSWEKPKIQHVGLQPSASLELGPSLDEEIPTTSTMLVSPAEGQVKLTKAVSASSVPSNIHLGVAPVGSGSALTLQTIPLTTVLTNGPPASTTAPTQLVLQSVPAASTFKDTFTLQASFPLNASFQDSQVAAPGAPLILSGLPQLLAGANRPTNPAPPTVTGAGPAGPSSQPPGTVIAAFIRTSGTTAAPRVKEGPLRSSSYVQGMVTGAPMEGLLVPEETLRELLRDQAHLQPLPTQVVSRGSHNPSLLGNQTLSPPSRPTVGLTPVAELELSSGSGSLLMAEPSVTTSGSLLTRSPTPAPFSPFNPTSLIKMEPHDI
Method in brief: as §1

[6] = target: T3, ELK4 (Homo sapiens, UniProt P28324-2 1-405); settings: protein: recombinant; tags: N-terminal GST; dsDNA, one strand shown
T3 sequence: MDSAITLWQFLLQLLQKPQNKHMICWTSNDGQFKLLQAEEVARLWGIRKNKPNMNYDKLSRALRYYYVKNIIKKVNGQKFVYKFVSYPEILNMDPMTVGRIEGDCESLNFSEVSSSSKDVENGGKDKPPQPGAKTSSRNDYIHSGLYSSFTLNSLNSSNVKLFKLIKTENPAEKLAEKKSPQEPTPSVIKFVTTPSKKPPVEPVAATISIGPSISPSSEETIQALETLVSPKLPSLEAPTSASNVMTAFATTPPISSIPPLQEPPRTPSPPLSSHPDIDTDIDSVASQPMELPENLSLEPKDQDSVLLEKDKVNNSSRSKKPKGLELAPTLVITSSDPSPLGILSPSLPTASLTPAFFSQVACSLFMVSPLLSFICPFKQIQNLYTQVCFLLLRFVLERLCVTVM
Method in brief: as §1

[7] = target: T4, ETV2 (Homo sapiens, UniProt O00321 1-342); settings: protein: recombinant; tags: N-terminal GST; dsDNA, one strand shown
T4 sequence: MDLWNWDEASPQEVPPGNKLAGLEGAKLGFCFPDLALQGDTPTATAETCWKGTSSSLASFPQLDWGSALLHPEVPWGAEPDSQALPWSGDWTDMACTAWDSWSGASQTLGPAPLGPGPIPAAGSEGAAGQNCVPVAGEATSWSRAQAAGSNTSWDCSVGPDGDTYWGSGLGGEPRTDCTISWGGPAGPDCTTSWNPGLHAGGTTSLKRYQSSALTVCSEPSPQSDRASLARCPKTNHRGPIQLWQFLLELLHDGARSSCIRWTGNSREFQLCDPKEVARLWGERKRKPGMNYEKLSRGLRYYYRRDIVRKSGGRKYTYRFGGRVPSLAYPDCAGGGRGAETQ
Method in brief: as §1

[8] = target: T5, ELF3 (Homo sapiens, UniProt P78545 1-371); settings: protein: recombinant; tags: N-terminal GST; dsDNA, one strand shown
T5 sequence: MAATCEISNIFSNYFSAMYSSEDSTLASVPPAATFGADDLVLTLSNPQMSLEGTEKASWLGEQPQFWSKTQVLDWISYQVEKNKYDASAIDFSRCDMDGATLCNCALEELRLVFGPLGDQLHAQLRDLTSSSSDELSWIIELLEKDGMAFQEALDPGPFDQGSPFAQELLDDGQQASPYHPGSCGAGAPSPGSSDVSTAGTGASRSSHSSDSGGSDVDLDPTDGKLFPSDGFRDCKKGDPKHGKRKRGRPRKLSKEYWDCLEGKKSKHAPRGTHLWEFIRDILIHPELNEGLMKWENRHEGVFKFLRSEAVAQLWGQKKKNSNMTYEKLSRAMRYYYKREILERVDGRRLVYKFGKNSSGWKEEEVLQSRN
Method in brief: as §1

[9] = target: CRX (Homo sapiens, UniProt O43186 1-299); settings: protein: recombinant; tags: N-terminal GST; dsDNA, one strand shown
CRX, sequence (O43186 whole entry): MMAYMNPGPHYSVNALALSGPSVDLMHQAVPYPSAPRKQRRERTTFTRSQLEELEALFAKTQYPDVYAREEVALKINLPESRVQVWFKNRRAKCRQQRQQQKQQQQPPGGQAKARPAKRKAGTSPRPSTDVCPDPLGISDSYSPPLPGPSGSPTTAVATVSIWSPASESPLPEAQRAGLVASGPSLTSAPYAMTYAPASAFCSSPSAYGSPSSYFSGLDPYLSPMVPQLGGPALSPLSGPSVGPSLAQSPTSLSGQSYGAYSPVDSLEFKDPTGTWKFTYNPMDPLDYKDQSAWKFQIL
Method in brief: as §1

[10] = target: ETV1 (Homo sapiens, UniProt P50549 1-477); settings: protein: recombinant; tags: N-terminal GST; dsDNA, one strand shown
ETV1, sequence (P50549 whole entry): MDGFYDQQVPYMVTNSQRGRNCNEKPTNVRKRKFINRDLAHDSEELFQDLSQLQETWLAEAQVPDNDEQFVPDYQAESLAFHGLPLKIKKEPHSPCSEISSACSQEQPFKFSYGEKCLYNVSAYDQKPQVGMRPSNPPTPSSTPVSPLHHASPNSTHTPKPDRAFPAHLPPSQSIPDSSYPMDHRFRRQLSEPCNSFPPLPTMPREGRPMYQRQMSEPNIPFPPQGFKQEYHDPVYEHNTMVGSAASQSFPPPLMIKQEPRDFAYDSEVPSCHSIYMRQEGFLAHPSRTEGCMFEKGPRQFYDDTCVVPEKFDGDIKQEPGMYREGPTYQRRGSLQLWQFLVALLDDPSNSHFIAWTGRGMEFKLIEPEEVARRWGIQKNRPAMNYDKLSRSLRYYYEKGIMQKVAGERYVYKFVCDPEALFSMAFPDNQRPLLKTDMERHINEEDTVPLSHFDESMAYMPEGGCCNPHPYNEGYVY
Method in brief: as §1

[11] = target: T6, ERF (Homo sapiens, UniProt P50548 1-548); settings: protein: recombinant; tags: N-terminal GST; dsDNA, one strand shown
T6 sequence: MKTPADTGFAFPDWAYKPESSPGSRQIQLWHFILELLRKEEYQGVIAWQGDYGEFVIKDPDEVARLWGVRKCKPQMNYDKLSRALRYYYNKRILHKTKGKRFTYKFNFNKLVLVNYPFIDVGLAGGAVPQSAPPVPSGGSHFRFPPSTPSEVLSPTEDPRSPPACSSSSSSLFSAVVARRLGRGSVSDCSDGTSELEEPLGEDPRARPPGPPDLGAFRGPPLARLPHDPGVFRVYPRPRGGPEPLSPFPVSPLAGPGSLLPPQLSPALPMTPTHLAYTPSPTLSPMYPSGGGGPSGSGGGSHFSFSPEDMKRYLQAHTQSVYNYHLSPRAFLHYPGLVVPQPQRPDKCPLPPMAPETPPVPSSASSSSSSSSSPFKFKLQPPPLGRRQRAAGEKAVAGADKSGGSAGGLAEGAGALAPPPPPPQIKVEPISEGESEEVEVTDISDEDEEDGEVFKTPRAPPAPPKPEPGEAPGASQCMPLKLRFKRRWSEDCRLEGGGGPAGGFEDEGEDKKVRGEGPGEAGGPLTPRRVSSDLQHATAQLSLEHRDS
Method in brief: as §1

[12] = target: T7, ETV3L (Homo sapiens, UniProt Q6ZN32 1-361); settings: protein: recombinant; tags: N-terminal GST; dsDNA, one strand shown
T7 sequence: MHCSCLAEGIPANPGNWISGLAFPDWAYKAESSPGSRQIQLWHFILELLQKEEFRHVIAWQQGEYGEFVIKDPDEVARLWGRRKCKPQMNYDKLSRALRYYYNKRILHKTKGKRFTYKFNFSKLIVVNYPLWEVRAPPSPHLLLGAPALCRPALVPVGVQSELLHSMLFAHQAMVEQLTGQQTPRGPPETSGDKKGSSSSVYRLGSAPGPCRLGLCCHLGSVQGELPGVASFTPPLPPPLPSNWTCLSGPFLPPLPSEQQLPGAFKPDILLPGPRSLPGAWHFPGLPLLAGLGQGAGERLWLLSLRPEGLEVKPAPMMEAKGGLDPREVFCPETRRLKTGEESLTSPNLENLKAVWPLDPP
Method in brief: as §1

[13] = target: T8, ETS2 (Homo sapiens, UniProt P15036 1-469); settings: protein: recombinant; tags: N-terminal GST; dsDNA, one strand shown
T8 sequence: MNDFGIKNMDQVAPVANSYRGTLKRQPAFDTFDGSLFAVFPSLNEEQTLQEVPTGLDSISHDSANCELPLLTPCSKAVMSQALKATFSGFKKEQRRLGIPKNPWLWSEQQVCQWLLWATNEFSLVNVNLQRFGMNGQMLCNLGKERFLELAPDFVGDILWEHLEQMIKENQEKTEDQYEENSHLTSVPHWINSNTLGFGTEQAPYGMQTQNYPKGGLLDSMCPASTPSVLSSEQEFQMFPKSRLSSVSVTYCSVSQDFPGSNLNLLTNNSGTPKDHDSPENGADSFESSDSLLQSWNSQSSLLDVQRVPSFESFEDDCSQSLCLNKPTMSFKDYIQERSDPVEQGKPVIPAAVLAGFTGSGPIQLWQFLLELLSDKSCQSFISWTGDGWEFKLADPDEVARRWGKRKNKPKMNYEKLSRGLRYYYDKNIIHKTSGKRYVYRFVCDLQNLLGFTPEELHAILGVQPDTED
Method in brief: as §1

[14] = target: T9, SPDEF (Homo sapiens, UniProt O95238 1-335); settings: protein: recombinant; tags: N-terminal GST; dsDNA, one strand shown
T9 sequence: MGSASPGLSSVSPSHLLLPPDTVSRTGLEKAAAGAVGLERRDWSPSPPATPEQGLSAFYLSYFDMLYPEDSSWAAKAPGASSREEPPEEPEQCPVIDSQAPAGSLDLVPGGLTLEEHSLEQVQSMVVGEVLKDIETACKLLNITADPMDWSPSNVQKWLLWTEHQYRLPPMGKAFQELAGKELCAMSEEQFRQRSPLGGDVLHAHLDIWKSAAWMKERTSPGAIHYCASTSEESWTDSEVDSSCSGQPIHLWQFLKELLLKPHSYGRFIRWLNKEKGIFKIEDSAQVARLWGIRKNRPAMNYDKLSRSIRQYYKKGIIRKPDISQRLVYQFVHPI
Method in brief: as §1

[15] = target: T10, ETV7 (Homo sapiens, UniProt Q9Y603 1-341); settings: protein: recombinant; tags: N-terminal GST; dsDNA, one strand shown
T10 sequence: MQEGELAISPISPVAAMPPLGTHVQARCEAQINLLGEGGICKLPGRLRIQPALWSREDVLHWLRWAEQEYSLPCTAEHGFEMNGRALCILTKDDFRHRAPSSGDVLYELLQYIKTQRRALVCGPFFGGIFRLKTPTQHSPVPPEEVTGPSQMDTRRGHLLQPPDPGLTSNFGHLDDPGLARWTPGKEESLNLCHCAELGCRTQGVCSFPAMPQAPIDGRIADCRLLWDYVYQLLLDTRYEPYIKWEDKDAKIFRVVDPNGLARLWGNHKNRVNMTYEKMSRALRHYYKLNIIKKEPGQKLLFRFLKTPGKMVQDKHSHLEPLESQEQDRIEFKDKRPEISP
Method in brief: as §1

[16] = target: T11, ELF5 (Homo sapiens, UniProt Q9UKW6-2 1-255); settings: protein: recombinant; tags: N-terminal GST; dsDNA, one strand shown
T11 sequence: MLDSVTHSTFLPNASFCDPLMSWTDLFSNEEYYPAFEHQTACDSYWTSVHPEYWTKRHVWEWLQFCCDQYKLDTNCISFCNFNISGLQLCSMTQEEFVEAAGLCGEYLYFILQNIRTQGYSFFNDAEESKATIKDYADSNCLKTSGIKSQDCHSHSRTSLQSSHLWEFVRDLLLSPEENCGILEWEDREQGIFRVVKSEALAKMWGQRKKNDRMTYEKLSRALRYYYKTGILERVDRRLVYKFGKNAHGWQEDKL
Method in brief: as §1

[17] = target: T12, ETV3 (Homo sapiens, UniProt P41162-2 1-143); settings: protein: recombinant; tags: N-terminal GST; dsDNA, one strand shown
T12 sequence: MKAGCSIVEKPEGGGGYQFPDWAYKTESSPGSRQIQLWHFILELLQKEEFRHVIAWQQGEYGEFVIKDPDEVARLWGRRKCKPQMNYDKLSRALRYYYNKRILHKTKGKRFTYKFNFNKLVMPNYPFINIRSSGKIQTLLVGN
Method in brief: as §1

[18] = target: ETV6 (Homo sapiens, UniProt P41212 1-452); settings: protein: recombinant; tags: N-terminal GST; dsDNA, one strand shown
ETV6, sequence (P41212 whole entry): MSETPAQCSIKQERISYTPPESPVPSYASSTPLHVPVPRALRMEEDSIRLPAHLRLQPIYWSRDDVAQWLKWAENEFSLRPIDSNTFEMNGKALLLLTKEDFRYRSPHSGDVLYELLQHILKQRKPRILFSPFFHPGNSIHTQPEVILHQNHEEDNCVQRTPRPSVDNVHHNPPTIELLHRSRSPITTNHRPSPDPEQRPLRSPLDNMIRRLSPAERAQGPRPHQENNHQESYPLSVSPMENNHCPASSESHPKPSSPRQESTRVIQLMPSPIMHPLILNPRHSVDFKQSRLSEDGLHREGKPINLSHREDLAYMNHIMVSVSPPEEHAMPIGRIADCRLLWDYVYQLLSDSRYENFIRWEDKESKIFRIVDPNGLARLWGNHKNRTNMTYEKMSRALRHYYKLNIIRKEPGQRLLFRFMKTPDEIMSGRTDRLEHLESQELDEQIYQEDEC
Method in brief: as §1

TCCGTA
binding signal [1]: 1.43 fold enrichment (6-mer frequency, TF over GST control)
binding signal [2]: 1.62 fold enrichment (6-mer frequency, TF over GST control)
binding signal [3]: 1.1 fold enrichment (6-mer frequency, TF over GST control)
binding signal [4]: 1.56 fold enrichment (6-mer frequency, TF over GST control)
binding signal [5]: 1.47 fold enrichment (6-mer frequency, TF over GST control)
binding signal [6]: 1.6 fold enrichment (6-mer frequency, TF over GST control)
binding signal [7]: 1.63 fold enrichment (6-mer frequency, TF over GST control)
binding signal [8]: 1.47 fold enrichment (6-mer frequency, TF over GST control)
binding signal [9]: 1.21 fold enrichment (6-mer frequency, TF over GST control)
binding signal [10]: 1.47 fold enrichment (6-mer frequency, TF over GST control)
binding signal [11]: 1.43 fold enrichment (6-mer frequency, TF over GST control)
binding signal [12]: 1.53 fold enrichment (6-mer frequency, TF over GST control)
binding signal [13]: 1.57 fold enrichment (6-mer frequency, TF over GST control)
binding signal [14]: 1.79 fold enrichment (6-mer frequency, TF over GST control)
binding signal [15]: 1.37 fold enrichment (6-mer frequency, TF over GST control)
binding signal [16]: 2.03 fold enrichment (6-mer frequency, TF over GST control)
binding signal [17]: 1.71 fold enrichment (6-mer frequency, TF over GST control)
binding signal [18]: 1.54 fold enrichment (6-mer frequency, TF over GST control)
